Test results published in the supplement of paper PMC13380429.
A number with no mark means an inactive call.

test system: Vero E6 infected with SARS-CoV-2; assay: inhibition of SARS-CoV-2 cytopathic effect; higher = more antiviral protection, active = above 15; settings: 833.33 nM; 48 h

| SMILES | inhibition of SARS-CoV-2 cytopathic effect [%] |
| --- | --- |
| COc1cc(OCc2cccc(-c3ccccc3)c2C)cc(OC)c1CN1CCCC[C@H]1C(=O)O [PD1-PDL-inhibitor-1] | 0.14 |
| N#CCC(=O)c1ccccc1 | 2.33 |
| CC(C)(C)C(=O)C(Oc1ccc(Cl)cc1)n1ccnc1 (configuration not stated) [climbazole] | -1.58 |
| CCCC[C@H](NC(=O)[C@@H]1[C@@H]2[C@H](CN1C(=O)[C@@H](NC(=O)NC1(CS(=O)(=O)C(C)(C)C)CCCCC1)C(C)(C)C)C2(C)C)C(=O)C(=O)NC1CC1 [narlaprevir] | 3.2 |
| CNC1CCCN(c2c(F)cc3c(=O)c(C(=O)O)cn(C4CC4)c3c2OC)C1 (configuration not stated) [balofloxacin] | 1.72 |
| C[C@]12CCC(=O)C=C1CC[C@@H]1[C@@H]2CC[C@@]2(C)[C@H]1CC[C@]2(O)C(=O)CO [cortodoxone] | 0.07 |
| O=C1N=C2SCCN2C(=O)C1Cc1ccc(Cl)cc1 (configuration not stated) [nuclomedone] | 0.58 |
| Cc1ccccc1NC(=N)Nc1ccccc1C [ditolylguanidine] | -2.29 |
| CS(=O)(=O)c1cccc(CNc2nc(Nc3ccc4c(c3)CCC(=O)N4)ncc2C(F)(F)F)c1 | 1.33 |
| O=C(Nc1ccc(S(=O)(=O)Nc2nccs2)cc1)C(c1ccccc1)c1ccccc1 | 2.29 |
| OC[C@H]1O[C@@H](Oc2ccc(O)cc2)[C@H](O)[C@@H](O)[C@@H]1O [arbutin] | -2.34 |
| CN[C@H](CC(C)C)C(=O)N[C@H]1C(=O)N[C@@H](CC(N)=O)C(=O)N[C@H]2C(=O)N[C@H]3C(=O)N[C@H](C(=O)N[C@H](C(=O)O)c4cc(O)cc(O)c4-c4cc3ccc4O)[C@H](O)c3ccc(c(Cl)c3)Oc3cc2cc(c3O[C@@H]2O[C@H](CO)[C@@H](O)[C@H](O)[C@H]2O[C@H]2C[C@](C)(N)[C@H](O)[C@H](C)O2)Oc2ccc(cc2Cl)[C@H]1O | 3.7 |
| CN1CCC(c2c[nH]c3ccc(O)cc23)CC1 | 3.92 |
| O=C(NCc1ccccc1)OCCO [buramate] | 1.79 |
| CCCN(C/C=C/I)[C@H]1CCc2ccc(O)cc2C1 [7-hydroxy-PIPAT] | -0.19 |
| CN1CC[C@H](c2c(O)cc(O)c3c(=O)cc(-c4ccccc4Cl)oc23)[C@H](O)C1 [alvocidib] | -19.4 |

| SMILES | inhibition of SARS-CoV-2 cytopathic effect [%] |
| --- | --- |
| COc1ccc(-c2nc(-c3ccc(-c4cccc(Cl)c4)o3)[nH]c2-c2ccc(OC)cc2)cc1 [neurodazine] | 5.51 |
| Cc1ccc(C(C)C)c(O)c1 [thymol] | -1.48 |
| CCCC(=O)Nc1cccc(NC(=O)c2ccccc2Br)c1 | -1.59 |
| O/N=C/c1cc[n+](COC[n+]2ccc(/C=N/O)cc2)cc1 [obidoxime] | -1.59 |
| O=C(Nc1cccc2c(=O)cc(-c3nnn[nH]3)oc12)c1ccc(OCCCCc2ccccc2)cc1 [pranlukast] | -3.27 |
| c1cnc(NCc2ccc(CNc3ncccn3)cc2)nc1 | -1.46 |
| COc1ccc(-c2nc(C(=O)N3CCN(C)CC3)sc2-c2ccc(OC)cc2)cc1 | -2.37 |
| N#Cc1ccnc(N2C(=O)CC[C@H]2C(=O)N(c2cncc(F)c2)[C@H](C(=O)NC2CC(F)(F)C2)c2ccccc2Cl)c1 [ivosidenib] | 0.14 |
| COc1cc2nccc(Oc3ccc(NC(=O)Nc4ccc(F)cc4F)c(F)c3)c2cc1OC | 4.37 |
| O=C1c2ccccc2-c2n[nH]c3cccc1c23 [pyrazolanthrone] | -1.07 |
| COc1ccc(Br)cc1S(=O)(=O)NC(=O)/C=C/c1ccccc1Cc1ccc2ccccc2c1 | 3.35 |
| O=C(NCc1ccc2c(c1)OCO2)c1c(Cl)cccc1Cl [alda-1] | -5.92 |
| CC(C)n1cnc2c(C(=O)N[C@H]3CN4CCC3CC4)cc(Cl)cc21 | 1.32 |
| Nc1cc(C(F)(F)F)c(-c2nc(N3CCOCC3)nc(N3CCOCC3)n2)cn1 | 1.89 |
| Cc1ccc(NC(=O)C2(c3ccc4c(c3)OC(F)(F)O4)CC2)nc1-c1cccc(C(=O)O)c1 [lumacaftor] | -0.17 |
| OCCCNc1ccccc1 [3-anilinopropan-1-ol] | -0.07 |
